The subject of test [1] is Wnt5a (protein binding on small-molecule microarray). Put plainly: Wnt5a binders on small-molecule microarray, primary screen, biophysical, 635/667 nm fluorescence (AID 1142).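 Also: fluorescence read at 667 nm with signal to noise per printed feature.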 The following applies: 635 nm fluorescence, higher = more signal.
Test [2] is described as follows: cell viability in Huh7 cells, primary screen, cytotoxicity control for HCV replication inhibitor project, CellTiter-Glo luminescence, basal, 48 h (AID 1143).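 Also: Huh7 hepatoma cells carrying a hepatitis C replication reporter with no stimulus; test concentration not given here.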 The conditions noted are these: Huh7 HCV replicon, higher = more signal, called active from +8 up or from −8 down. A general note: Cellular ATP, detected with luciferase, serves as a proxy for viable cell number.

Test [3] can be described thus: P. aeruginosa biofilm formation inhibitors, primary screen, PAO1 strain, BacTiter-Glo luminescence, LB-PBS (AID 1144). The following applies: 12 h, higher = more signal.
A short description of test [4]: CREB reporter modulators without forskolin, primary screen, cell-based, PC12, CRE-LacZ reporter, unstimulated (AID 1145). The following applies: no forskolin, luminescence, 4.5 h, higher = more signal, called active from +8 up or from −8 down.
Test [5] is described as follows: CREB reporter modulators under forskolin, primary screen, cell-based, PC12, CRE-LacZ reporter, forskolin-stimulated (AID 1146).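 Also: PC12 cells with 6xCRE LacZ reporter stimulated by forskolin 10 µM; beta-galactosidase reporter signal reflecting CREB driven transcription.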 The following applies: luminescence, 4.5 h, higher = more signal, called active from +8 up or from −8 down.
Test [6] has as its target Streptavidin (Streptomyces avidinii) (UniProt P22629). Description: streptavidin binders on small-molecule microarray, primary screen, artefact control for SMM compound annotation, biophysical, 635/667 nm fluorescence (AID 1147).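 Also: signal reflects streptavidin binding to arrayed compounds as a control protein.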 The conditions noted are these: streptavidin binding, higher = more signal.
The nature of test [7]: small-molecule binders of probe aInhba, primary screen, biochemical, small-molecule microarray, 635/667 nm fluorescence (AID 1148).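 Also: score merges 667nm spot fluorescence with signal-to-noise for antibody binding to printed compounds.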 The following applies: higher = more signal.
The target of test [8] is Torsin-1A (Homo sapiens) (UniProt O14656). Put plainly: torsin A binders from cell lysate, primary screen, small-molecule microarray, wild-type, 635/667 nm (AID 1149). The conditions noted are these: COS7 hTOR1A-WT lysate, 635 nm fluorescence, higher = more signal.
Test [9] has the same target. Put plainly: small-molecule binders of mutant TOR1A in lysate, primary screen, cell lysate, small-molecule microarray, COS7 lysate, 635/667 nm fluorescence (AID 1150).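 Also: score pools 667 nm emission and signal to noise measuring lysate protein binding.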 The conditions noted are these: COS7 hTOR1A mutant lysate, 635 nm fluorescence, higher = more signal.
The test system of test [10] is Sonic hedgehog protein (Shh). Description: small-molecule binders of Shh protein, primary screen, biochemical, small-molecule microarray, 635/667 nm fluorescence (AID 1151).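 Also: Shh protein binding to compounds spotted on small-molecule microarray slides; score combines spot fluorescence intensity with signal-to-noise across triplicate slides.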 The conditions noted are these: small-molecule microarray binding, 635 nm fluorescence; higher = more signal.

Activity calls are given as the source filed them. Unless noted, no rule for the calls is given here.

Among the data in PubChem BioAssay are composite z-score and z-score values, retold here.

Torsin-1A (Homo sapiens), sequence (O14656 whole entry, looked up): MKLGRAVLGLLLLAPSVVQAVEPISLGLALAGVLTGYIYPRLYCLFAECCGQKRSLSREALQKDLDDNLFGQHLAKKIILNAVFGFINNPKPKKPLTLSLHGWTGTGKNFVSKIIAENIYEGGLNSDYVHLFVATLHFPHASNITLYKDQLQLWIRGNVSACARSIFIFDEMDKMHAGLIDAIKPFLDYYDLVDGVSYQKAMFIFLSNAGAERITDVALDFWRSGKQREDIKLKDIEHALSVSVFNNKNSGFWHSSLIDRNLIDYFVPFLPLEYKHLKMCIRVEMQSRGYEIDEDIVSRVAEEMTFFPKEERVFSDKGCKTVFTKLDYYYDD
Streptavidin (Streptomyces avidinii), sequence (P22629 whole entry, looked up): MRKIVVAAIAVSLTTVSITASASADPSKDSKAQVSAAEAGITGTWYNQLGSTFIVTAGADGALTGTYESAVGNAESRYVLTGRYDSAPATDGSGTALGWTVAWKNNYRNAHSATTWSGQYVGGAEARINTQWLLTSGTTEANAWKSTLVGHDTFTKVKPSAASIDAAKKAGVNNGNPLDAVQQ

Turning to `COc1ccc([Si](C)(C)[C@@H]2[C@@H](CC(=O)N(CCO)Cc3ccccc3)O[C@]3(C(=O)N(C)c4c(Br)cc(C)cc43)[C@H]2C)cc1`, the composite z-score was 0.312 in [1]; -0.212 in test [6]; -0.152 in test [7]; 0.268 in test [8]; -0.0496 in test [9]; 1.91 in test [10]. Moreover, the z-score was -5.28 (inactive) in test [2], 0.336 (inactive) in [3], 18.2 (active) in test [4] and 0.429 (inactive) in [5].

Regarding `COCCCNC(=O)[C@@]1(Cc2ccccc2I)c2ccccc2C(=O)N(Cc2ccccc2Cl)[C@H]1c1ccc(CO)cc1`, the composite z-score in test [1] is -0.193; in test [6] it was 1.46; in [7], -0.0538; in test [8], -0.0444; in test [9], -0.078; in [10], 0.191. The z-score was -4.15 (inactive) in test [2], -1.72 (inactive) in test [3], -0.529 (inactive) in [4] and -0.656 (inactive) in test [5].

On to `COCCOC(=O)N1C(=O)[C@@]2(c3cc(C#Cc4ccc(OC)cc4)ccc31)[C@H](C(=O)N1CCc3cc(OC)c(OC)cc3C1)[C@H]1C(=O)O[C@H](c3ccccc3)[C@H](c3ccccc3)N1[C@@H]2c1ccc(OCCO)cc1`, for which the composite z-score in test [1] was 0.4; in [6], 0.364; in test [7], 0.124; in test [8] it was 0.666; in test [9], 0.528; in [10], 1.69. In addition, the z-score is -0.831 (inactive) in test [2], -0.959 (inactive) in test [3], -1.27 (inactive) in test [4] and -0.194 (inactive) in [5].

Consider `COC(=O)[C@@]1(Cc2ccc(OC)cc2)[C@H]2c3cc(C(=O)N4CCCC4)n(CCc4ccc(O)c(OC)c4)c3C[C@H]2CN1C(=O)c1ccccc1`, for which the composite z-score in test [1] was 0.0928; in test [6], 0.199; in [7] it was 0.12; in test [8], 0.168; in [9] it was 0.774; in test [10] it was -0.909. In addition, the z-score is -0.666 (inactive) in [2], -0.414 (inactive) in [3], 2.5 (inactive) in test [4] and 1.04 (inactive) in test [5].

`CC(C)C[C@@H]1NC(=O)[C@@]23C(=O)N[C@@H](Cc4ccccc4)C2[C@H](C)[C@@]2(C)O[C@H]2C3/C=C/C/C=C\CNC(=O)[C@@H]2CCCN2C1=O` (stereo not given in full): the composite z-score in test [1] is -0.0917; in test [6], -0.767; in [7] it was 0.0051; in test [8], 0.249; in [9], 0.0725; in [10], 0.468. Moreover, the z-score in test [2] was -0.577 (inactive); in test [3] it was 0.595 (inactive); in [4], 1.12 (inactive); in test [5] it was -0.2 (inactive).

Take `COCCOC(=O)N1C(=O)[C@@]2(c3cc(C#CC4(O)CCCCCC4)ccc31)[C@H](C(=O)N1CCN(c3ncccn3)CC1)[C@H]1C(=O)O[C@H](c3ccccc3)[C@H](c3ccccc3)N1[C@@H]2c1ccc(O)cc1`: the composite z-score in [1] is 0.521; in test [6], -0.0314; in [7], 0.0982; in [8] it was 0.553; in test [9], 0.432; in [10], 0.481. Besides, the z-score in test [2] was -1.45 (inactive); in test [3], 0.148 (inactive); in test [4] it was -0.375 (inactive); in test [5], 0.505 (inactive).

Turning to `COC(=O)C(CC#Cc1ccc2c(c1)[C@]1(C(=O)N2)[C@H](c2ccccc2OCCO)N2[C@H](c3ccccc3)[C@H](c3ccccc3)OC(=O)[C@H]2[C@@H]1C(=O)Nc1nc2ccccc2s1)C(=O)OC`, the composite z-score in [1] was found to be 0.384; in test [6] it was 0.762; in test [7], 0.0633; in test [8], 0.283; in [9], 0.24; in [10], 1.46. Also, the z-score in test [2] is -2.07 (inactive); in test [3] it was -0.827 (inactive); in test [4] it was 1.21 (inactive); in [5], 1.53 (inactive).

In the case of `Cc1cc(C)c(C(O)C2C=CC3C(=O)N(c4ccccc4)C(=O)C3N2Nc2ccc([N+](=O)[O-])cc2)c(C)c1` (stereo not given), the composite z-score in [1] stood at 0.243; in test [6], 1.72; in test [7] it was 0.548; in test [8] it was 0.567; in test [9], 1.2; in [10] it was 0.697. Moreover, the z-score in test [2] was -1.1 (inactive); in [3], -2.08 (inactive); in [4] it was -0.0696 (inactive); in test [5], 0.691 (inactive).

For `COC(=O)[C@@]1(Cc2ccccc2)[C@H]2c3cc(C(=O)N4CCCC4)n(CCO)c3C[C@H]2CN1C(=O)c1ccccc1`, the composite z-score in test [1] is 1.42; in [6], 1.97; in test [7] it was 1.4; in [8] it was 3.21; in [9] it was 3.41; in test [10], -1.01. Moreover, the z-score in [2] is -1.08 (inactive); in test [3], 0.0984 (inactive); in test [4], -0.189 (inactive); in [5], 0.0581 (inactive).

Consider `CC1CC/C=C\[C@H]2OC34C=CCN(Cc5ccccc5)C(=O)[C@H]3N(CCO)C(=O)[C@@H]4C2C(=O)O1` (stereo not given in full), for which the composite z-score in test [1] was 0.478; in test [6] it was -0.492; in test [7] it was -0.176; in test [8], 2.37; in [9], 2.58; in test [10], -0.218. The z-score is -0.273 (inactive) in test [2], 0.836 (inactive) in [3], -0.0778 (inactive) in test [4] and 0.151 (inactive) in test [5].

For `C=C(CCCC)/C(=C/C[C@@H](OC(=O)c1ccncc1)c1ccccc1OCCO)c1cc(C(=O)OC)ccc1OC`, the composite z-score is 0.106 in test [1]; -0.36 in test [6]; -0.0047 in [7]; 0.622 in test [8]; 1.1 in test [9]; 1.4 in test [10]. The z-score in [2] was -2.02 (inactive); in [3], 0.0648 (inactive); in test [4], 15.6 (active); in test [5], 0.383 (inactive).
